This excerpt belongs to a sample that is enriched for hits.
Dicer inh: human Dicer pre-microRNA cleavage inhibition. cat-ELCCA pre-miR-21 Dicer processing, chemiluminescence; stronger effect = higher value. z-score at 25 µM. 47,000 tested, 6% active. AID 1347074; in the data active means z-score above about 3, passing the limit was not always enough;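 further: plate controls were vehicle for no effect and no enzyme for full effect; higher signal means more uncleaved substrate so more Dicer inhibition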
An asterisk follows results filed as active.

SMILES	Dicer inh
O=C(N/N=C/c1ccc(Cl)c(Cl)c1)N/N=C/c1ccc(Cl)c(Cl)c1	-2.8
Cc1ccc(NC(=S)Nc2ccccc2N)c(C)c1	7*
CC1=C(C(=O)OCCOC(C)C)C(c2cccc(Cl)c2)C2=C(CC(c3cccs3)CC2=O)N1 (centres undefined)	-0.16
CC(C)(C)c1ccc(C(=O)Oc2c(Cl)cncc2Cl)cc1	0.22
Cc1ccc2nc(CCCC(=O)O)[nH]c2c1	3.6*
Clc1ccc(C2=NN3COc4ccccc4C3C2)cc1 (centres undefined)	2.1
Cn1c(/C=C/c2ccc3c(c2)OCO3)nc2ccccc2c1=O	6.2*
CCOC(=O)c1sc2nc(C)cc(C)c2c1N	-1.2
Cn1cnnc1SCC(=O)Nc1ccc(F)cc1F	4.7*
Cc1ccc(S(=O)(=O)N2CCN(c3nc(C)nc4sc5c(c34)CCCC5)CC2)cc1	-1.5
O=c1oc(-c2ccc(Cl)cc2Cl)nc2ccc(I)cc12	0.98
O=C(NCCCCCCO)OCC1c2ccccc2-c2ccccc21	-0.78
CC(=O)OC[C@H]1O[C@@H](c2nn[nH]n2)[C@H](OC(C)=O)[C@@H](OC(C)=O)[C@@H]1OC(C)=O	-1.3
Cc1c2c(=O)n(-c3nc4ccccc4s3)nc-2cc(O)n1CCc1cnc[nH]1	3.6*
COCCCNC(=S)N/N=C/c1cccc(OC)c1O	4.2*
CCN(CC)S(=O)(=O)c1cccc(-c2cn3ccc(C)cc3n2)c1	0.22
Cc1ccnc(SCn2c(=S)sc3ccccc32)n1	-3.7
COc1cccc2sc(NS(=O)(=O)CS(=O)(=O)Nc3nc4c(OC)cccc4s3)nc12	0.24
COc1ccc(-c2cc(C(F)(F)F)n3nc(C(N)=O)cc3n2)cc1OC	-0.73
CC1(C)CC(=O)C2=C(C1)Nc1nonc1NC2c1cccnc1 (centres undefined)	0.59
COC(=O)C1Cc2c([nH]c3ccccc23)C(c2ccc(Cl)cc2)N1 (centres undefined)	-1.2
Cc1nnc(SCC(=O)Nc2ncc3c(n2)CC(c2ccco2)CC3=O)s1 (centres undefined)	2.8
Nc1ncnc2c1ncn2CC(O)CO (centres undefined)	6.8*
COc1ccc(O)c(C2=NN3C(C2)c2cc(Br)ccc2OC3c2ccsc2)c1 (centres undefined)	1.4
Cc1onc(-c2ccccc2)c1CNS(=O)(=O)c1cc2ccccc2s1	-1
SMILES	Dicer inh
Nc1nc(-c2cccc3ccccc23)cs1	0.36
O=C(CSc1ncnc2sc(-c3ccccc3)cc12)c1cccs1	-0.64
CCOC(=O)N1CCN(CC(O)COCc2ccc3c(c2)OCO3)CC1 (centres undefined)	3.2*
S=C(NN=C1CCCC1)NC1CC2CCC1C2 (centres undefined)	-0.5
CC(=O)C1=NN(c2cccc(Cl)c2)C2C(=O)N(c3ccccc3)C(=O)C12 (centres undefined)	0.57
CC(C)C1Oc2ccc(Cl)cc2C2CC(c3ccccc3O)=NN21 (centres undefined)	-0.15
O=C(N=S1CCN(c2ncc(C(F)(F)F)cc2Cl)CC1)c1ccccc1	-0.31
CN(C)c1ccc(C2C(C#N)=C3N=C(N)c4ccccc4N3C3=C2C(=O)CCC3)cc1 (centres undefined)	3.4*
NC(=O)c1ccc2c(c1)C1C3CCC(C3)C1C(c1ccccc1)N2 (centres undefined)	2.5
CC1=C(C(=O)OCC2CCCO2)C(c2ccc(OCc3ccccc3)cc2)C2=C(CCCC2=O)N1 (centres undefined)	0.06
COC(=O)c1ccc(O)c(CSc2ccccn2)c1	0.13
Cn1c(=O)c2c(ncn2CCCN)n(C)c1=O	0.82
Cc1cc(C)c(S(=O)(=O)Nc2cccc(-c3cn4ccccc4n3)c2)c(C)c1	3.7*
Cc1cc2n(n1)C(c1ccccc1O)Nc1c(C)cccc1-2 (centres undefined)	5.2*
CC(=O)c1ccc(NC(=O)CSCC(=O)O)cc1	4.3*
C1=Cn2nc(/C=C/c3c[nH]c4ccccc34)nc2-c2ccccc2O1	4.2*
CCOc1ccc(C2C(C(=O)OC)=C(C)N=C3SCCC(=O)N32)cc1 (centres undefined)	-1.5
CSc1cccc(-n2c(CCc3ccc(O)cc3)n[nH]c2=S)c1	-0.47
CCCc1cc(=O)oc2cc(OCC(=O)NNC(=S)NC(=O)c3ccc(Cl)cc3)ccc12	1.7
Cc1cc(Br)ccc1NC(=O)C1Sc2nnc(C)n2NC1c1ccccc1 (centres undefined)	0.34
NC(=O)C1CCN(C(=S)NC2CC3C=CC2C3)CC1 (centres undefined)	-0.16
CC(C)(C)CC(C)(C)NC(=O)c1c(F)cccc1F	-0.18
O=C(NC1CCCCC1)C1c2ccccc2Oc2ccccc21	0.78
COC(=S)Nc1ccc(N2CC(C)OC(C)C2)cc1 (centres undefined)	-0.17
O=c1oc(-c2ccco2)nc2cc(Cl)ccc12	2.6
SMILES	Dicer inh
Cc1ccc(C(=O)CC2(O)C(=O)Nc3ccc(C)cc32)c(C)c1 (centres undefined)	-0.09
CCN(CC)C(=O)Cn1cc(C(=O)C2CC2)c2ccccc21	4.1*
Cc1nnc(N2C(=O)c3oc4ccccc4c(=O)c3C2c2ccccc2)s1 (centres undefined)	-0.53
CC(C)c1ccc(Nc2c(Nc3ccc(C(C)C)cc3)c(=O)c2=O)cc1	-0.03
COC(=O)c1c(NC(=O)CCC(=O)O)sc2c1CC(C)(C)OC2	0.59
COc1ccc2sc(C(=O)O)c(Br)c2c1	4.3*
CN(C)c1ccc(C2Nc3cccc4cccc(c34)N2)cc1	0.05
CC1(C)OC(=O)c2ccccc2-c2ccccc21	0.83
CCOC(=O)c1cc(C)ccc1NC(=O)c1ccc(Cl)cc1	-0.46
CC(=O)Cn1nc2n(c1=O)-c1ccccc1SC2	-0.18
COc1ccccc1-c1coc2cc(OC(=O)c3cccs3)ccc2c1=O	12
CSc1sc(-c2ccnc(SCc3c(Cl)cccc3Cl)n2)c2c1C(=O)CCC2	3.5*
O=C(CSc1nc2ccccc2s1)Nc1nccs1	0.82
COc1ccc(O)c(C2=NN3C(C2)c2cccc(OC)c2OC3c2ccc(F)cc2)c1 (centres undefined)	1.4
Cc1onc(-c2ccccc2)c1NC(=O)Nc1ccccc1Oc1ccccc1	-0.79
NC(N)=NC(N)=Nc1ccccc1	-0.24
CCCCOC(=O)C1=C(C)NC2=C(C(=O)CC(C)(C)C2)C1c1cc(Br)c(O)c(OC)c1 (centres undefined)	0.09
CN(C)CCCn1c(-c2ccccc2)nc(=S)c2c1CC(C)(C)OC2	-0.37
CCOC(=O)c1ccc2[nH]c(-c3ccccc3)cc(=O)c2c1	0.93
CCc1ccnc(NS(=O)(=O)c2ccc(C)cc2)c1	0.38
COC(=O)C1=C(C)NC2=C(C(=O)c3ccccc32)C1c1ccccc1Cl (centres undefined)	-1
CC1(C)Cc2c(c(N3CCOCC3)nc3sc(C(=O)c4ccccc4)c(N)c23)CS1	2.8
Cc1ccc(S(=O)(=O)Nc2ccc(O)c(Br)c2)cc1	1.4
CCOc1cc(C2Nc3ccc4ccccc4c3C3=C2C(=O)CCC3)ccc1O (centres undefined)	1.7
Cc1nonc1NC(=O)N1CCOCC1	5.9*
SMILES	Dicer inh
N/C(=N/S(=O)(=O)c1ccc(Cl)c(Cl)c1)c1ccc(Cl)cc1	4.5*
CCOC(=O)C(NC(=O)Nc1ccccc1)(Nc1ccc(C)cc1)C(F)(F)F (centres undefined)	1.8
CC(C)(C)OC(=O)NC1CCN(C(=O)Nc2ccc(F)cc2F)CC1	0.45
O=C(O)CCC(NC(=O)OCc1ccccc1)C(=O)O (centres undefined)	0.24
COc1ccccc1OCCSc1nc2ncnc(N)c2[nH]1	-0.36
Cc1ccc(/C=c2\sc3nc4ccccc4n3c2=O)cc1	-0.54
O=C(Oc1cccc2cccnc12)c1cccs1	2.2
O=C(CSC(=S)NNc1ccccc1)c1cccc([N+](=O)[O-])c1	-1.1
COc1ccc2c(ccc(/C=C3\Sc4ccccc4N3C)[n+]2C)c1	-0.9
O=c1oc(-c2ccc(Cl)c(Cl)c2)nn1-c1ncc(C(F)(F)F)cc1Cl	-0.96
CCCC(=O)N(c1ccc2oc(=O)sc2c1)S(=O)(=O)c1ccc(F)cc1	-1.6
Fc1ccccc1-c1nn2c(Cc3ccccc3)nnc2s1	0.65
Cc1ccc(S(=O)(=O)/C(C#N)=C/Nc2cc(C(F)(F)F)cc(C(F)(F)F)c2)cc1	3.7*

High-throughput results: PubChem BioAssay, Center for Chemical Genomics, University of Michigan
